Reference: the supplement of paper PMC10849652
Of roughly 7,900 targets only a part is listed; those with a hit were picked by preference. About 0.6% of all pairs of compound and target were hits.

Columns and labels:
Assay in all cases: log2 fold change, soluble protein after heating vs DMSO (PISA); higher = thermal stabilisation; K562 cells, 10 uM, 30 min; active = over 0.2 and 3.5 SD of the protein, either way, in both replicates (recomputed)
[1] = compound: CN1CCN(CCOc2cc(OC3CCOCC3)c3c(Nc4c(Cl)ccc5c4OCO5)ncnc3c2)CC1 [saracatinib]
How it was run: (§1)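 For each measurement, 10 μM compound was applied for 30 min to K562 cells at 2×10^6 cells/mL. Aliquots were heated for 3 min across 48°C-58°C, pooled, and extracted in PBS with 0.5% NP-40 at 4°C; the supernatant after 21,000xg for 90 min was soluble protein. This was quantified by TMTpro 16plex LC-MS/MS with channel sums equalised, and thermal stability was reported relative to control samples from duplicates, on a log2 fold-change scale.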

[2] = compound: CN1CC[C@H](c2c(O)cc(O)c3c(=O)cc(-c4ccccc4Cl)oc23)[C@H](O)C1 [alvocidib]
How it was run: as §1

[3] = compound: CN1CCc2c(c3ccccc3n2Cc2ccc(C(=O)NO)cc2)C1 [Tubastatin A]
How it was run: as §1

[4] = compound: CNC(=O)C1=CC=CC=C1NC2=NC(=NC=C2Cl)NC3=C(C=C(C=C3)N4CCOCC4)OC
How it was run: as §1

[5] = compound: CNC(=O)c1ccc(Nc2ncc(C(F)(F)F)c(NCc3nccnc3N(C)S(C)(=O)=O)n2)cc1 [defactinib]
How it was run: as §1

[6] = compound: CNCc1ccc(-c2[nH]c3cc(F)cc4c3c2CCNC4=O)cc1 [rucaparib]
How it was run: as §1

[7] = compound: CNc1nc(-c2ccc3c(N)n[nH]c3c2)cc(N2C[C@@H](C(=O)NC3CCCCC3)CC[C@H]2C)n1
How it was run: as §1

[8] = compound: COC(=O)N[C@@H](C)CNc1nccc(-c2cn(C(C)C)nc2-c2cc(Cl)cc(NS(C)(=O)=O)c2F)n1 [encorafenib]
How it was run: as §1

[9] = compound: COC(=O)[C@H](CCSC)NC(=O)C1=C(C=C(C=C1)NC[C@H](CS)N)C2=CC=CC=C2
How it was run: as §1

[10] = compound: CN1CCN(c2nc(C3=C(c4c[nH]c5ccccc45)C(=O)NC3=O)c3ccccc3n2)CC1 [sotrastaurin]
How it was run: as §1

Measured: log2 fold change

CLCN5 isoform 2 (UniProt P51795)
inactive: [1] -0.001 | [2] -0.032 | [3] -0.006 | [4] 0.009 | [5] -0.033 | [6] 0.097 | [7] -0.116 | [8] 0.075 | [9] -0.025

CHPT1 (UniProt Q8WUD6)
inactive: [1] -0.066 | [10] -0.016 | [2] -0.118 | [3] -0.08 | [6] -0.069 | [7] 0.034 | [8] 0.103

CD84 (UniProt Q9UIB8)
Sequence of UniProt Q9UIB8 (Q9UIB8 whole entry, looked up): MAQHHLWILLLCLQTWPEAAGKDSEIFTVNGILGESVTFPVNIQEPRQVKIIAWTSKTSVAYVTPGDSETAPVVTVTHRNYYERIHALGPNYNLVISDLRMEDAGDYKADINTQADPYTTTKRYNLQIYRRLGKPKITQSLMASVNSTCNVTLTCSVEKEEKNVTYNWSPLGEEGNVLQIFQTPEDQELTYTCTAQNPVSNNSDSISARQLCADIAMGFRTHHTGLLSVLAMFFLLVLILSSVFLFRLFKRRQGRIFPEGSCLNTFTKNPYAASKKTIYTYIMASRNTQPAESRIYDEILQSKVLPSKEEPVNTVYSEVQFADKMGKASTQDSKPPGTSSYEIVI
active: [7] 0.56
inactive: [1] -0.012 | [10] -0.144 | [2] -0.111 | [3] -0.039 | [4] -0.119

CRMP1 isoform 2 (UniProt Q14194)
inactive: [1] -0.059 | [10] 0.107 | [2] -0.052 | [3] 0.025 | [4] 0.024 | [5] -0.149 | [7] -0.041 | [9] 0.025

CSNK1A1 (UniProt P48729)
Sequence of UniProt P48729 (P48729 whole entry, looked up): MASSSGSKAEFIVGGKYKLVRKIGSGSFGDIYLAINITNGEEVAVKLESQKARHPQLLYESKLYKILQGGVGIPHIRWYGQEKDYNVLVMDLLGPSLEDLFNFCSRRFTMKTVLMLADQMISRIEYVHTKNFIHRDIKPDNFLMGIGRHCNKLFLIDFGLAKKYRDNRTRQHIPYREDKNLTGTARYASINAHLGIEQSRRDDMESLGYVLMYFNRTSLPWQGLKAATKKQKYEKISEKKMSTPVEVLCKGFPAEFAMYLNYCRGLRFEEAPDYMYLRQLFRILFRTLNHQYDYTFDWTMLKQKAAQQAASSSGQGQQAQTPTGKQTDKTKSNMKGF
inactive: [1] -0.028 | [10] 0.011 | [2] 0.146 | [3] 0.115 | [5] 0.058 | [6] 0.128 | [7] 0.042 | [8] 0.037 | [9] -0.016

CHAF1A (UniProt Q13111)
inactive: [1] 0.008 | [10] 0.004 | [2] 0.041 | [4] 0.133 | [6] 0.198 | [7] -0.125 | [8] 0.094

CLUH (UniProt O75153)
inactive: [1] -0.032 | [10] -0.141 | [2] -0.006 | [3] 0.033 | [4] -0.049 | [5] -0.04 | [6] 0.239 | [7] 0.133 | [8] -0.044 | [9] -0.046

CALB1 (UniProt P05937)
inactive: [1] 0.033 | [10] 0.008 | [2] 0.034 | [3] -0.026 | [4] 0.02 | [5] 0.013 | [6] -0.07 | [7] -0.14 | [8] 0.023 | [9] 0.021

CNOT4 isoform 6 (UniProt O95628)
inactive: [1] 0 | [10] 0.003 | [2] -0.095 | [3] -0.003 | [4] -0.014 | [5] -0.03 | [6] -0.044 | [7] -0.07 | [8] -0.023 | [9] -0.015

CAB39L (UniProt Q9H9S4)
Sequence of UniProt Q9H9S4 (Q9H9S4 whole entry, looked up): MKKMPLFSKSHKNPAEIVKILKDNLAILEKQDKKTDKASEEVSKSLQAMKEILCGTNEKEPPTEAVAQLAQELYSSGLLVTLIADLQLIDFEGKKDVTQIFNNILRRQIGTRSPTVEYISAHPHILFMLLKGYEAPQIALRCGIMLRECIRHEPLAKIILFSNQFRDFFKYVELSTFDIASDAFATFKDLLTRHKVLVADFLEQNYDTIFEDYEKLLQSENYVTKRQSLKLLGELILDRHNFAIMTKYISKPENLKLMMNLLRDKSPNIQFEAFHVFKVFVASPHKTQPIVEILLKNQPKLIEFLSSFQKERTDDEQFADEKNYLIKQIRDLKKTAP
inactive: [1] 0.043 | [10] -0.213 | [3] 0.056 | [4] 0.049 | [5] -0.09 | [6] 0.003 | [7] 0.015 | [8] -0.144 | [9] 0.043

C9orf72 (UniProt Q96LT7)
Sequence of UniProt Q96LT7 (Q96LT7 whole entry, looked up): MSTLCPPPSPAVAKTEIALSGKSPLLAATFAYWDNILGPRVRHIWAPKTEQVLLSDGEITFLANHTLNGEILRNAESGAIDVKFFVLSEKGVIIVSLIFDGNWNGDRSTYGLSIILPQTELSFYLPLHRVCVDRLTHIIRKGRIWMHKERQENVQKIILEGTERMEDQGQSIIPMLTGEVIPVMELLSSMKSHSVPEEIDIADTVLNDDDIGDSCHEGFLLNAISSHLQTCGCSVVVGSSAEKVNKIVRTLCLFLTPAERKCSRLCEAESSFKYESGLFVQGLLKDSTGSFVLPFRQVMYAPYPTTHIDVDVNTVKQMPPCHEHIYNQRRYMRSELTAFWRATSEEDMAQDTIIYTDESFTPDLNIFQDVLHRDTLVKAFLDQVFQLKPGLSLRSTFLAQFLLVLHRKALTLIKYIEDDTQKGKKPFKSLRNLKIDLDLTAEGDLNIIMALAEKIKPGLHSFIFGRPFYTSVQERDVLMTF
inactive: [1] 0.071 | [10] 0.129 | [2] -0.04 | [3] -0.126 | [4] -0.071 | [5] -0.056 | [7] -0.021 | [9] 0

CDK17 isoform 2 (UniProt Q00537)
inactive: [1] 0.008 | [10] -0.036 | [4] -0.017 | [5] 0.11 | [6] 0.494 | [7] 0.06 | [8] -0.027 | [9] 0.014
active: [2] 0.602

CASP10 isoform 4 (UniProt Q92851)
Sequence of UniProt Q92851 (Q92851 whole entry, looked up): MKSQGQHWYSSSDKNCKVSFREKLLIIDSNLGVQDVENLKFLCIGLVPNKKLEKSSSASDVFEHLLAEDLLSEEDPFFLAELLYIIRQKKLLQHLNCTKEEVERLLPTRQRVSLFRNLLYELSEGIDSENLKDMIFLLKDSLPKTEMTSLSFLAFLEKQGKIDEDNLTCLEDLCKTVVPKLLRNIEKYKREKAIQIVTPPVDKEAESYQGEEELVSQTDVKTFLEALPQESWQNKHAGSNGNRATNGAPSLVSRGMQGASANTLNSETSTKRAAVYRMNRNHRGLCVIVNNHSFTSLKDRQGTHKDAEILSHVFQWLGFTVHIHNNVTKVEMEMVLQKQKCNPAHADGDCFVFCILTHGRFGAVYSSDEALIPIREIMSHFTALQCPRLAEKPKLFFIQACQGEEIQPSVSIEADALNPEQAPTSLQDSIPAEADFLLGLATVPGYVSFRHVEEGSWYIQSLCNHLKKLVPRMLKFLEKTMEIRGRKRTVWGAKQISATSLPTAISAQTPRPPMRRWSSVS
inactive: [1] 0.034 | [10] -0.138 | [2] -0.116 | [3] 0.127 | [5] 0.028 | [6] 0.111 | [7] 0.04 | [8] 0.164 | [9] -0.039

CASC3 (UniProt O15234)
active: [2] 0.6
inactive: [1] -0.015 | [10] 0.067 | [3] -0.06 | [4] 0.021 | [5] 0.323 | [6] 0.158 | [7] -0.126 | [8] -0.089 | [9] 0.073

CDK16 isoform 2 (UniProt Q00536)
inactive: [1] -0.014 | [10] 0.246 | [3] 0.014 | [4] 0.027 | [5] 0.236 | [6] 0.278 | [7] -0.102 | [8] 0.016 | [9] -0.146

CCDC167 (UniProt Q9P0B6)
inactive: [1] -0.05 | [10] -0.018 | [2] 0.061 | [3] -0.063 | [4] -0.006 | [6] 0.021 | [7] 0.104 | [8] -0.037

CASP8 isoform 9 (UniProt Q14790)
inactive: [1] -0.032 | [10] -0.019 | [3] 0.115 | [4] 0.053 | [5] -0.1 | [6] 0.011 | [7] 0.04 | [8] 0.044 | [9] 0.037

CCNC (UniProt P24863)
Sequence of UniProt P24863 (P24863 whole entry, looked up): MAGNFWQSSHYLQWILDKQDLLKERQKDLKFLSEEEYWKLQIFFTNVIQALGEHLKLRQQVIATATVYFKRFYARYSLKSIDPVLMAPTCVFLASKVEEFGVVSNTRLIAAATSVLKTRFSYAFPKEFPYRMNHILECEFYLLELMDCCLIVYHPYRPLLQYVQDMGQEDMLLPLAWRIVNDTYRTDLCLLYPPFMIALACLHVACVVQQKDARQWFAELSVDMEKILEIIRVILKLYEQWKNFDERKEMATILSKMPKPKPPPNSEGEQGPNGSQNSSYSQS
inactive: [1] 0.057 | [10] -0.057 | [4] 0.008 | [5] -0.047 | [7] -0.028 | [9] 0.001
active: [2] 0.6

C6orf120 (UniProt Q7Z4R8)
inactive: [1] -0.097 | [10] 0.008 | [3] 0.041 | [4] -0.145 | [5] 0.024 | [6] 0.127 | [7] 0.041 | [8] 0.074 | [9] -0.045

CASP9 (UniProt P55211)
Sequence of UniProt P55211 (P55211 whole entry, looked up): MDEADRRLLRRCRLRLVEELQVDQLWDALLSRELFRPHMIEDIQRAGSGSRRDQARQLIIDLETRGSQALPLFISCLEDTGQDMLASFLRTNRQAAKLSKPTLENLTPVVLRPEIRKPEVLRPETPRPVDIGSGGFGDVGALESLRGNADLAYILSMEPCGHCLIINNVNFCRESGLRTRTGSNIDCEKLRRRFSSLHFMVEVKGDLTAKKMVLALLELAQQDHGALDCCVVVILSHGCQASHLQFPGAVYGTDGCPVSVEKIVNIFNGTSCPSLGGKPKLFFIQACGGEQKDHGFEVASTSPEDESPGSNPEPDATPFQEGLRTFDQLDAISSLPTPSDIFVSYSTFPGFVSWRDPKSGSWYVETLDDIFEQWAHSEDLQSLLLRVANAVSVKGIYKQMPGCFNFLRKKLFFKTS
inactive: [1] -0.206 | [10] -0.25 | [2] -0.136 | [3] 0.098 | [5] -0.165 | [6] 0.161 | [7] -0.051 | [8] 0.012 | [9] -0.035

CKB (UniProt P12277)
Sequence of UniProt P12277 (P12277 whole entry, looked up): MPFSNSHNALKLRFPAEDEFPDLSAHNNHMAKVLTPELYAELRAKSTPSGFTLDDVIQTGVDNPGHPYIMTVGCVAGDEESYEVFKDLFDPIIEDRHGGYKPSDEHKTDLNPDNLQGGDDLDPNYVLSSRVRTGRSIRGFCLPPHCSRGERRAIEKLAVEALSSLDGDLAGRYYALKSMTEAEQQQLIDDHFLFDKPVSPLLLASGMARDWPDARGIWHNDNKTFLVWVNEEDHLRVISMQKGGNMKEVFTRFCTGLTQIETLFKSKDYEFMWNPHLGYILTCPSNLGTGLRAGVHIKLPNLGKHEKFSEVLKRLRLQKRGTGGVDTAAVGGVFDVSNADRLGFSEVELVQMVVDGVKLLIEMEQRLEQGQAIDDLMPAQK
inactive: [1] -0.041 | [10] 0.019 | [2] -0.089 | [3] -0.004 | [4] -0.016 | [5] -0.006 | [6] -0.059 | [7] 0.043 | [8] 0.015 | [9] -0.011

COX7C (UniProt P15954)
Sequence of UniProt P15954 (P15954 whole entry, looked up): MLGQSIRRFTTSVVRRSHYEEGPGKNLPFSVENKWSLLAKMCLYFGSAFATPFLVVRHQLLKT
inactive: [1] 0.026 | [10] 0.028 | [3] 0.03 | [4] 0.007 | [5] 0.031 | [6] 0.011 | [7] -0.054 | [8] -0.06 | [9] 0.047

CENPE (UniProt Q02224)
inactive: [1] 0.318 | [10] -0.19 | [2] -0.385 | [3] 0.091 | [4] -0.277 | [5] -0.056 | [7] 0.399 | [9] 0.198

CDK4 (UniProt P11802)
inactive: [1] -0.03 | [10] -0.028 | [2] 0.098 | [4] 0.07 | [5] -0.039 | [6] 0.051 | [7] -0.057 | [8] -0.008 | [9] -0.07

CLCN7 (UniProt P51798)
Sequence of UniProt P51798 (P51798 whole entry, looked up): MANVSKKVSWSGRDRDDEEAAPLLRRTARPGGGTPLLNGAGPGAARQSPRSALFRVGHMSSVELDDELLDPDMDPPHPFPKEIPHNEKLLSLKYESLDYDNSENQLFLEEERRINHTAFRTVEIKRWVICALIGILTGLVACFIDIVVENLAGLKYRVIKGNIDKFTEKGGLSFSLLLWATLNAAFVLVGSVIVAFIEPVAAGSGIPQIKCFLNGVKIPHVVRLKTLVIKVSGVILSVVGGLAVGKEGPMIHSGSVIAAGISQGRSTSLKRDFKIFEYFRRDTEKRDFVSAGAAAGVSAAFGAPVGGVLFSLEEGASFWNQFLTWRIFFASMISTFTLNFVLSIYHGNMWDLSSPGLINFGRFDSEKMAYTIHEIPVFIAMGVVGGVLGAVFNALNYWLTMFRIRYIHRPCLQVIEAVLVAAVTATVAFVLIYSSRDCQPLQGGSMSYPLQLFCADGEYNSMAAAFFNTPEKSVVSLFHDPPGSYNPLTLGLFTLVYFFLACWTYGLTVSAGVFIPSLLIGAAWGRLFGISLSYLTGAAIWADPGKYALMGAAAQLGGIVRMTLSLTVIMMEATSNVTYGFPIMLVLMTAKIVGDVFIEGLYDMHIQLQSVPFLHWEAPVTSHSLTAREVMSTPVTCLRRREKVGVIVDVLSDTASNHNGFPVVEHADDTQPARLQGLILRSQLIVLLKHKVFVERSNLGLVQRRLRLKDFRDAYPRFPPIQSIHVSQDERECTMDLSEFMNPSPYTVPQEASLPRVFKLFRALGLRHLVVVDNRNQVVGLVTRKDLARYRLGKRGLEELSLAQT
inactive: [1] 0.004 | [10] -0.112 | [2] 0.007 | [3] -0.071 | [4] 0.044 | [5] 0.025 | [6] -0.052 | [7] -0.156 | [8] 0.151 | [9] -0.04

CDCA2 (UniProt Q69YH5)
inactive: [10] -0.148 | [2] 0.008 | [3] 0.217 | [4] -0.152 | [5] -0.063 | [6] 0.011 | [8] 0.318 | [9] -0.03

CLPTM1L (UniProt G5E9Z2)
inactive: [10] -0.288 | [2] 0.051 | [3] -0.109 | [5] 0.002 | [9] -0.029

CASP7 isoform 3 (UniProt P55210)
Sequence of UniProt P55210 (P55210 whole entry, looked up): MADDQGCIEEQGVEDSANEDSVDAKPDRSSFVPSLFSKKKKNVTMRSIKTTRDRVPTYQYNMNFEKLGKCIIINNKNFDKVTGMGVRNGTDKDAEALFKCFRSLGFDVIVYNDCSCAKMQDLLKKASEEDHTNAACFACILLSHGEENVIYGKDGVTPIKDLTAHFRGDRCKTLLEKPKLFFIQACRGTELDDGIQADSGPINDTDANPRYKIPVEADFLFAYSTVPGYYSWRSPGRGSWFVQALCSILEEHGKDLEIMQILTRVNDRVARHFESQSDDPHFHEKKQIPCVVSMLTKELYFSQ
inactive: [1] 0.185 | [4] 0.151 | [6] -0.013 | [7] 0.254 | [8] 0.014

CASK (UniProt O14936)
inactive: [1] -0.068 | [4] -0.064 | [7] -0.009

CDK2AP2 (UniProt O75956)
inactive: [2] -0.048 | [4] -0.092 | [6] 0.134 | [8] -0.038

CHST11 (UniProt Q9NPF2)
inactive: [10] -0.02 | [2] -0.049 | [3] 0.08 | [4] 0.079 | [5] -0.003 | [6] 0.083 | [8] 0.177 | [9] -0.048

CARD9 (UniProt Q9H257)
inactive: [4] 0.388

CCND3 (UniProt P30281)
Sequence of UniProt P30281 (P30281 whole entry, looked up): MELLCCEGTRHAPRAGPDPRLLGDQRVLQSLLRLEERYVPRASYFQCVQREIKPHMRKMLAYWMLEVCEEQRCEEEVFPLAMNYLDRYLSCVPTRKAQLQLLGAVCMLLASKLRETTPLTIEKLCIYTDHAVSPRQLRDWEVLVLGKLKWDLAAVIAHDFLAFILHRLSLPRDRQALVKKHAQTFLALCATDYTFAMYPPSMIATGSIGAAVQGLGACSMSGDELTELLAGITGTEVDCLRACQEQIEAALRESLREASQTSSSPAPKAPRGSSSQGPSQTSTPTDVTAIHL
inactive: [1] 0.03 | [2] 0.008 | [3] 0.242 | [4] -0.018 | [5] -0.037 | [6] 0.113 | [7] -0.067 | [8] -0.11 | [9] 0

CHST10 (UniProt O43529)
Sequence of UniProt O43529 (O43529 whole entry, looked up): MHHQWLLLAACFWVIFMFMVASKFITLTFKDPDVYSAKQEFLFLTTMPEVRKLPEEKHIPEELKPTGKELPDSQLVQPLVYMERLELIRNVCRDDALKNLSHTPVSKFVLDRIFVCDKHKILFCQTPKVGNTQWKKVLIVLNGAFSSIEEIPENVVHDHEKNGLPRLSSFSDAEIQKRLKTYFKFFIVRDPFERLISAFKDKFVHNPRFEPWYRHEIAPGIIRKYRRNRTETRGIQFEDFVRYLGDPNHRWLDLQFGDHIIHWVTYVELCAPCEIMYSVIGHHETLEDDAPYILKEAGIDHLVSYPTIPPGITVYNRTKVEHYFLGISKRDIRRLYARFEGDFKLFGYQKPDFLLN
inactive: [10] -0.01 | [2] -0.106 | [3] -0.037 | [4] 0.035

CFAP58 (UniProt Q5T655)
inactive: [8] 0.265
active: [6] -1.21

CA1 (UniProt E5RIF9)
inactive: [1] 0.272 | [3] -0.178 | [5] -0.09 | [7] 0.093 | [9] -0.129

CRTC3 (UniProt Q6UUV7)
inactive: [10] 0.044 | [2] -0.051 | [3] -0.109 | [5] 0.025 | [9] -0.06

CLINT1 (UniProt Q14677)
inactive: [1] -0.003 | [2] -0.112 | [3] -0.029 | [5] -0.002 | [6] 0.128 | [7] -0.062 | [8] -0.045 | [9] 0.036
